# According to ChEMBL document CHEMBL3988442, “University of Dundee, Small-Polar-MMV Screening Library” (2021):
# What was measured:
# [1] = target: T1, Aspartate--tRNA(Asp/Asn) ligase (Mycobacterium tuberculosis (strain ATCC 25618 / H37Rv)) (UniProt P9WFW3); test: Assay for Asp RNA synthetase-1 from Mycobacterium tuberculosis; format: functional; design: scale not given: direction of the effect not stated beside the values; settings: 30 µM; also: in the data most compounds retested in dose-response had high values
# T1 sequence (whole entry): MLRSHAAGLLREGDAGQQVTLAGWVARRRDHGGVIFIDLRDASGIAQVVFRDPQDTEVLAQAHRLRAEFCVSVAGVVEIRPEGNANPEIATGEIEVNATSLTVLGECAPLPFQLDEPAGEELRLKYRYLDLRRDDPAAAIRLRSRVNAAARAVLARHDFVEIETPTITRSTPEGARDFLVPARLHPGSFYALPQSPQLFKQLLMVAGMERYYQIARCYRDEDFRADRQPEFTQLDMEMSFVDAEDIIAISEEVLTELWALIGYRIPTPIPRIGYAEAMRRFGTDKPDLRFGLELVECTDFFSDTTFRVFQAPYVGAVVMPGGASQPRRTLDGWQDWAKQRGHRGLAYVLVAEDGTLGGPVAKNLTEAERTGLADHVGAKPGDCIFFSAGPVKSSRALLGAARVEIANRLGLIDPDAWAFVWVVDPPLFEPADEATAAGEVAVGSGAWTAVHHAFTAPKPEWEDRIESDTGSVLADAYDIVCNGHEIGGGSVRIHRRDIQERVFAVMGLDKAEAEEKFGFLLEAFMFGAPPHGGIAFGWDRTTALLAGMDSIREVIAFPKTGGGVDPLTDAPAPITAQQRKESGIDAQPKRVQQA
# [2] = target: Shiga toxin 2 (Escherichia coli O157:H7) (UniProt P09385+P09386); test: E. coli 0.157:H7 Shiga Toxin SOP - stx2 screening assay; format: functional; design: scale not given: direction of the effect not stated beside the values; settings: 30 µM
smiles,measurement,setting,value
Cc1cc(CN2CCN(C(C)c3nc(C4CC4)no3)CC2)no1 (centres undefined),Percent Effect,[1],3.89%
same,Percent Effect,[2],-2.55%
CC(CN1CCC2(CC1)c1nc[nH]c1CCN2S(C)(=O)=O)C(F)(F)F (centres undefined),Percent Effect,[1],2.76%
same,Percent Effect,[2],4.49%
O=C(NC1CC1)[C@H]1C[C@H]2OCC[C@H]2N(CC2CCOCC2)C1,Percent Effect,[1],4.28%
same,Percent Effect,[2],-17.4%
CCn1cc2c(n1)CN(C(=O)c1ccncc1)CC2COCC1CC1 (centres undefined),Percent Effect,[1],3.06%
same,Percent Effect,[2],-17.4%
CCOC1COC2(CCN(Cc3ccc4c(c3)OCO4)CC2)C1 (centres undefined),Percent Effect,[1],-3.53%
same,Percent Effect,[2],-2.45%
COCC1CN(Cc2ccc(OC)cc2)Cc2nn(C)cc21 (centres undefined),Percent Effect,[1],14.5%
same,Percent Effect,[2],-22.6%
Cc1ccc(OC2(C(=O)O)CCN(C(=O)c3ccc(F)cc3)CC2)cn1,Percent Effect,[1],-4.69%
same,Percent Effect,[2],10.4%
CCS(=O)(=O)N1CCC(c2nnc(Cn3cccn3)n2C2CC2)CC1,Percent Effect,[1],-3.09%
same,Percent Effect,[2],-6.14%
CNS(=O)(=O)c1cccc(C(C)NCc2cccc(OC)c2)c1 (centres undefined),Percent Effect,[1],0.915%
same,Percent Effect,[2],-24.3%
COc1ccccc1C(=O)N(C)Cc1ncc(C)c(OC)c1C,Percent Effect,[1],-4.81%
same,Percent Effect,[2],11.8%
COCCC(=O)N1CC2(CCN(Cc3cccc(Cl)c3)CC2)C1,Percent Effect,[1],-1.46%
same,Percent Effect,[2],-17.6%
CC(C)Cc1noc(CN2CCC(NC(=O)c3cccs3)CC2)n1,Percent Effect,[1],1.37%
same,Percent Effect,[2],-32.8%
CCc1nc(NCCCn2cccn2)c2c(n1)c(C)nn2C,Percent Effect,[1],-0.755%
same,Percent Effect,[2],-14.3%
O=C1NCC2(CCCN(CCc3ccccc3)C2)Oc2ccccc21 (centres undefined),Percent Effect,[1],-2.1%
same,Percent Effect,[2],-68.8%
CC(C(=O)N1CCCN(c2ccc(C#N)cc2)CC1)n1ccnc1 (centres undefined),Percent Effect,[1],-2.92%
same,Percent Effect,[2],4.39%
COc1ccc(C(C(=O)O)N2CCCN(C3CCCC3)CC2)cc1OC (centres undefined),Percent Effect,[1],0.804%
same,Percent Effect,[2],-25.6%
COc1ccc(OCc2cc(C(=O)N3CCN[C@H](C)C3)n[nH]2)c(Cl)c1,Percent Effect,[1],-1.22%
same,Percent Effect,[2],-61%
